In PubChem BioAssay:

target: E3 ubiquitin-protein ligase XIAP (Homo sapiens) (UniProt P98170); test: XIAP binders, primary screen, biophysical, small-molecule microarray, fluorescence 635 nm (AID 1181); settings: small-molecule microarray binding, higher = more signal;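 also: score merges 667 nm emission and signal to noise over triplicate slides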
Sequence (P98170 whole entry, looked up): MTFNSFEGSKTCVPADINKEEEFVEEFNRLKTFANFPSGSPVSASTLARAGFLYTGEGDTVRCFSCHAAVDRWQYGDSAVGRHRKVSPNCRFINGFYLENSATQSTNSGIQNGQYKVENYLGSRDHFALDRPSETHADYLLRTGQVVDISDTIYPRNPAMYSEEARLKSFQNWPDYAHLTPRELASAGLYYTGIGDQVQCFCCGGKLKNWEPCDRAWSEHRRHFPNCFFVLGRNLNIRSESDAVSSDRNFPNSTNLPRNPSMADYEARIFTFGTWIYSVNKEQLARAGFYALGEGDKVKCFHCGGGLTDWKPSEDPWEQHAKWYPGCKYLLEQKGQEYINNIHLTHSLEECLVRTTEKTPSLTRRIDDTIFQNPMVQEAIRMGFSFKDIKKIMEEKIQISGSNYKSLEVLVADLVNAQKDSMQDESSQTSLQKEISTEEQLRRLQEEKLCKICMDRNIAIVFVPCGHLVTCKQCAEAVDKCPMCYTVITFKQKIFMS

Row | Compound | composite z-score
1 | CCCC[C@@H]1C[C@H]1[C@@H](NC(=O)c1ccco1)c1ccc(-c2ccccc2)cc1 | 0.773
2 | O=C1O[C@@H](c2ccccc2)[C@@H](c2ccccc2)N2[C@@H](c3ccccc3OCCO)[C@]3(C(=O)Nc4ccc(C#CC5=CCCCC5)cc43)[C@@H](C(=O)N3CCCCCCC3)[C@H]12 | 1.56
3 | O=C1NC(=O)C2C1C=CC(C(O)c1cccs1)N2Nc1ccc(Cl)cc1Cl (stereo not given) | 0.0374
4 | COC(=O)[C@]1(CCC(=O)OC(C)(C)C)N=C(c2ccc(OCCCO)cc2)O[C@@H]1c1ccccc1CN=[N+]=[N-] | -0.0773
5 | COc1ccc(C(=O)Nc2ccc(CN3C(=O)[C@]4(O[C@H](CCO)[C@@H]([Si](C)(C)c5ccc(OC)cc5)[C@@H]4C)c4ccccc43)cc2)cc1 | 0.0623
6 | CC1(C)C2C=C(C(O)C3C=CC4C(=O)NC(=O)C4N3Nc3ccc(Cl)cc3Cl)C[C@@H]1C2 (stereo not given in full) | -0.0769
7 | C=C(COC)C(=O)CC[C@@H](OC(C)=O)c1ccc(CO)o1 | 0.383
8 | COC(=O)c1c(CC[C@@H](CO)NC(=O)NCCn2cc(C3(O)CCCC3)nn2)oc(C(C)=O)c1C(=O)OC | -0.0343
9 | C=C(C(=O)CC[C@@H](OC(=O)c1cccnc1)c1ccccc1OCCO)C(C)C | -0.0872
10 | CCOC(=O)C[C@H]1[C@H](OC(=O)c2ccc(C(=O)c3ccccc3)cc2)[C@@H](NC(=O)c2ccccc2)c2cc(OCCCO)ccc2N1C(=O)c1ccc2ccccc2n1 | 0.0997
11 | COc1cc(NN2C(C(O)c3ccco3)C=CC3C(=O)N(c4ccccc4)C(=O)C32)cc(OC)c1OC (stereo not given) | -0.081
12 | COCCCNC(=O)[C@@]1(C)c2ccccc2C(=O)N(C(C)C)[C@H]1c1ccc(CO)cc1 | 0.109
13 | COc1cc2c(cc1OC)CN(C(=O)[C@@H]1[C@H]3C(=O)O[C@H](c4ccccc4)[C@H](c4ccccc4)N3[C@H](c3ccc(O)cc3)[C@@]13C(=O)Nc1ccccc13)CC2 | -0.201
14 | O=C(NC1CC1)[C@@H]1c2ccccc2C(=O)N(Cc2ccccc2Cl)[C@H]1c1ccc(CO)cc1 | 0.0297
15 | O=C1c2ccccc2[C@](Cc2ccccc2I)(C(=O)NCC(F)(F)F)[C@H](c2ccc(CO)cc2)N1Cc1ccccc1Cl | -0.0663
16 | Cc1ccc(S[C@]2(C(=O)O)CC(=O)N(C(C)C)[C@@H]2c2ccc(CO)cc2I)cc1 | -0.122
17 | COc1ccc(C#Cc2ccc3c(c2)[C@]2(C(=O)N3)[C@H](C(=O)NC[C@H](O)c3ccccc3)[C@H]3C(=O)O[C@H](c4ccccc4)[C@H](c4ccccc4)N3[C@@H]2c2ccc(O)cc2)cc1 | 0.262
18 | COC(=O)[C@@]1(Cc2ccc(F)cc2)[C@H]2c3cc(C(=O)N4CCCC4)n(Cc4ccc(S(C)(=O)=O)cc4)c3C[C@H]2CN1C(=O)c1ccccc1 | 0.261

Row | Compound | composite z-score
19 | O=C1C2C=CC(C(O)c3cccc4ccccc34)N(Nc3ccccc3F)C2C(=O)N1c1ccccc1 (stereo not given) | 0.321
20 | CCCC[C@@H]1C[C@H]1[C@@H](NC(=O)c1ccco1)c1ccccc1C(F)(F)F | 0.271
21 | CC(C)NC(=O)[C@@]1(c2ccc([N+](=O)[O-])cc2)CC(=O)N(C2CCCCC2)[C@@H]1c1ccc(CO)cc1I | -0.177
22 | C=CCOC(=O)[C@H]1[C@@H]2C(=O)O[C@@H](c3ccccc3)[C@@H](c3ccccc3)N2[C@@H](c2ccc(OCCOC(=O)[C@H]3C[C@H]4C(=O)N[C@@H](CCCCNC(C)=O)C(=O)N4[C@H]3c3ccc(O)cc3)cc2)[C@]12C(=O)Nc1ccc(I)cc12 | -0.0784
23 | Cc1ccc(S[C@]2(C(=O)NC3CC3)CC(=O)N(Cc3ccccc3)[C@@H]2c2ccc(CO)cc2I)cc1 | -0.252
24 | CC1CC/C=C\[C@H]2OC34C=CCN(C(C)(C)C)C(=O)[C@H]3N(CCO)C(=O)[C@@H]4C2C(=O)O1 (stereo not given in full) | -0.309
25 | C=CCC(OC(C)=O)[C@@H]1[C@@H](N(Cc2ccc(-c3ccccc3)cc2)C(=O)Cc2ccc(OC)cc2)c2cc(OCCCO)ccc2N1C(=O)Cc1ccc2ccccc2c1 (stereo not given in full) | 0.098
26 | COC(=O)C(CC#Cc1ccc2c(c1)[C@]1(C(=O)N2)[C@H](C(=O)Nc2nc3ccccc3s2)[C@H]2C(=O)O[C@H](c3ccccc3)[C@H](c3ccccc3)N2[C@@H]1c1ccc(O)cc1)C(=O)OC | 0.208
27 | O=C1C[C@@](C(=O)NCCN2CCOCC2)(c2ccc([N+](=O)[O-])cc2)[C@@H](c2ccc(CO)cc2I)N1CC12CC3CC(CC(C3)C1)C2 | -0.0095
28 | CCCCCN1CC=CC23O[C@@H]4C=CCCOC(=O)C4[C@H]2C(=O)N(CCCCCO)[C@@H]3C1=O (stereo not given in full) | 0.263
29 | COCCCNC(=O)[C@@H]1c2ccccc2C(=O)N(Cc2ccccc2Cl)[C@H]1c1ccc(CO)cc1 | 0.78
30 | C=C(CCCC)/C(=C/C[C@@H](OC(C)=O)c1ccc(OCCO)cc1)c1cnc2ccccc2c1 | -0.0228
31 | COc1ccc(CCNC(=O)[C@@]2(Sc3ccc(C)cc3)CC(=O)N(C(C)C)[C@@H]2c2ccc(CO)cc2I)cc1 | 0.0374
32 | CCCC[C@@H]1C[C@H]1[C@@H](NC(=O)c1cccs1)c1ccc(-c2ccccc2)cc1 | 0.416
33 | CN(C)CCCCCCNC(=O)[C@H]1C[C@H]2C(=O)N[C@@H](CCCCN)C(=O)N2[C@H]1c1cccc(OCCO)c1 | 2.02
34 | C=C(C)[C@@H]1CC=C(C(O)C2C=CC3C(=O)N(c4ccccc4)C(=O)C3N2Nc2ccccc2)CC1 (stereo not given in full) | 0.0997
35 | COCCOC(=O)N1C(=O)[C@@]2(c3cc(C#CCC(C(=O)OC)C(=O)OC)ccc31)[C@H](c1ccccc1OCCO)N1[C@H](c3ccccc3)[C@H](c3ccccc3)OC(=O)[C@H]1[C@@H]2C(=O)NC[C@H](O)c1ccccc1 | 0.177
